# Out of some 5,500 compounds screened, about 2,000 (36%) were called active. Not shown: some 18% with an inconclusive outcome. The list shows a part of the results. Unmarked numbers belong to inactive results. No stated cut-off is given here; in the data, active means normalized growth mostly below about 0.91 (no sharp cut-off); inconclusive means no clear call, values can overlap the other calls; inactive means mostly above about 0.92.
# Test: chemical genetic growth profiling, strain panel (AID 1159580);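 further: tested at 20 µM; growth read once vehicle control cultures reached saturation at 30 °C; 1 = growth at the plate median or of vehicle wells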
# Settings: growth OD
# [1] = S. cerevisiae deletion strains, locus YDL101C, strain DUN1, stronger effect = lower value
# [2] = S. cerevisiae deletion strains, locus YHR030C, strain SLT2, stronger effect = lower value
# [3] = S. cerevisiae deletion strains, locus YBR229C, strain ROT2, stronger effect = lower value
# [4] = S. cerevisiae deletion strains, locus YDR150W, strain NUM1, stronger effect = lower value
# [5] = S. cerevisiae deletion strains, locus YEL061C, strain CIN8, stronger effect = lower value
# [6] = S. cerevisiae deletion strains, locus YGR078C, strain PAC10, stronger effect = lower value
# [7] = S. cerevisiae deletion strains, locus YHR087W, strain rtc3, stronger effect = lower value
# [8] = S. cerevisiae deletion strains, locus YJL187C, strain SWE1, stronger effect = lower value
# [9] = S. cerevisiae deletion strains, locus YJR043C, strain POL32, stronger effect = lower value
# [10] = S. cerevisiae deletion strains, locus YJR075W, strain HOC1, stronger effect = lower value
# [11] = S. cerevisiae deletion strains, locus YKL190W, strain CNB1, stronger effect = lower value
# [12] = S. cerevisiae deletion strains, locus YLR039C, strain RIC1, stronger effect = lower value
# [13] = S. cerevisiae deletion strains, locus YLR058C, strain SHM2 (second series), stronger effect = lower value
# [14] = S. cerevisiae deletion strains, locus YLR085C, strain ARP6, stronger effect = lower value
# [15] = S. cerevisiae deletion strains, locus YLR262C, strain YPT6, stronger effect = lower value
# [16] = S. cerevisiae deletion strains, locus YML094W, strain GIM5, stronger effect = lower value
# [17] = S. cerevisiae deletion strains, locus YMR219W, strain ESC1, stronger effect = lower value
# [18] = S. cerevisiae deletion strains, locus YMR263W, strain SAP30, stronger effect = lower value
# [19] = S. cerevisiae deletion strains, locus YNL153C, strain GIM3, stronger effect = lower value
# [20] = S. cerevisiae deletion strains, locus YNL298W, strain CLA4 (second series), stronger effect = lower value
# [21] = S. cerevisiae deletion strains, locus YNL322C, strain KRE1, stronger effect = lower value
# [22] = S. cerevisiae deletion strains, locus YNR030W, strain Alg12, stronger effect = lower value
# [23] = S. cerevisiae deletion strains, locus YPL055C, strain LGE1, stronger effect = lower value
# [24] = S. cerevisiae deletion strains, locus YPL241C, strain CIN2, stronger effect = lower value
# [25] = S. cerevisiae deletion strains, locus YPR135W, strain CTF4, stronger effect = lower value
smiles,measurement,setting,value
CCOC(=O)c1cnc(-c2ccccn2)[nH]c1=O,normalized growth,"S. cerevisiae deletion strains, locus YAR019C, strain CDC15, stronger effect = lower value",0.933
same,normalized growth,"S. cerevisiae deletion strains, locus YBL105C, strain PKC1, stronger effect = lower value",0.955
same,normalized growth,"S. cerevisiae deletion strains, locus YBR135W, strain CKS1, stronger effect = lower value",0.932
same,normalized growth,"S. cerevisiae deletion strains, locus YBR136W, strain MEC1, stronger effect = lower value",0.94
same,normalized growth,"S. cerevisiae deletion strains, locus YBR160W, strain CDC28, stronger effect = lower value",0.934
same,normalized growth,"S. cerevisiae deletion strains, locus YDL017W, strain CDC7, stronger effect = lower value",0.957
same,normalized growth,"S. cerevisiae deletion strains, locus YDL028C, strain MPS1, stronger effect = lower value",0.94
same,normalized growth,[1],0.955
same,normalized growth,"S. cerevisiae deletion strains, locus YDL108W, strain KIN28, stronger effect = lower value",0.943
same,normalized growth,"S. cerevisiae deletion strains, locus YDL132W, strain cdc53, stronger effect = lower value",0.948
same,normalized growth,"S. cerevisiae deletion strains, locus YDL214C, strain PRR2, stronger effect = lower value",0.825
same,normalized growth,"S. cerevisiae deletion strains, locus YDR052C, strain DBF4, stronger effect = lower value",0.952
same,normalized growth,"S. cerevisiae deletion strains, locus YDR054C, strain cdc34, stronger effect = lower value",0.899
same,normalized growth,"S. cerevisiae deletion strains, locus YDR226W, strain ADK1, stronger effect = lower value",0.935
same,normalized growth,"S. cerevisiae deletion strains, locus YDR477W, strain SNF1, stronger effect = lower value",0.85
same,normalized growth,"S. cerevisiae deletion strains, locus YER123W, strain YCK3, stronger effect = lower value",0.453 (active)
same,normalized growth,"S. cerevisiae deletion strains, locus YER133W, strain GLC7, stronger effect = lower value",0.856
same,normalized growth,"S. cerevisiae deletion strains, locus YFL009W, strain cdc4, stronger effect = lower value",0.907
same,normalized growth,"S. cerevisiae deletion strains, locus YFL029C, strain CAK1, stronger effect = lower value",0.932
same,normalized growth,"S. cerevisiae deletion strains, locus YFR003C, strain YPI1, stronger effect = lower value",0.947
same,normalized growth,"S. cerevisiae deletion strains, locus YFR019W, strain FAB1, stronger effect = lower value",0.819
same,normalized growth,"S. cerevisiae deletion strains, locus YFR028C, strain CDC14, stronger effect = lower value",0.937
same,normalized growth,"S. cerevisiae deletion strains, locus YGR040W, strain KSS1, stronger effect = lower value",0.866
same,normalized growth,"S. cerevisiae deletion strains, locus YGR052W, strain FMP48, stronger effect = lower value",0.69
same,normalized growth,"S. cerevisiae deletion strains, locus YGR092W, strain DBF2, stronger effect = lower value",0.638
same,normalized growth,[2],0.734 (active)
same,normalized growth,"S. cerevisiae deletion strains, locus YHR079C, strain IRE1, stronger effect = lower value",0.426 (active)
same,normalized growth,"S. cerevisiae deletion strains, locus YHR082C, strain KSP1, stronger effect = lower value",0.839
same,normalized growth,"S. cerevisiae deletion strains, locus YHR205W, strain SCH9, stronger effect = lower value",0.965
same,normalized growth,"S. cerevisiae deletion strains, locus YIL147C, strain SLN1, stronger effect = lower value",0.935
same,normalized growth,"S. cerevisiae deletion strains, locus YJL095W, strain BCK1, stronger effect = lower value",0.432 (active)
same,normalized growth,"S. cerevisiae deletion strains, locus YJL128C, strain PBS2, stronger effect = lower value",1.01
same,normalized growth,"S. cerevisiae deletion strains, locus YJL157C, strain FAR1, stronger effect = lower value",0.743
same,normalized growth,"S. cerevisiae deletion strains, locus YJR016C, strain ILV3, stronger effect = lower value",0.934
same,normalized growth,"S. cerevisiae deletion strains, locus YJR066W, strain TOR1 (second series), stronger effect = lower value",0.741
same,normalized growth,"S. cerevisiae deletion strains, locus YJR066W, strain TOR1, stronger effect = lower value",0.652
same,normalized growth,"S. cerevisiae deletion strains, locus YKL048C, strain ELM1, stronger effect = lower value",0.927
same,normalized growth,"S. cerevisiae deletion strains, locus YKL067W, strain YNK1, stronger effect = lower value",0.818
same,normalized growth,"S. cerevisiae deletion strains, locus YKL101W, strain HSL1, stronger effect = lower value",0.871
same,normalized growth,"S. cerevisiae deletion strains, locus YKL193C, strain SDS22, stronger effect = lower value",0.917
same,normalized growth,"S. cerevisiae deletion strains, locus YKL203C, strain TOR2, stronger effect = lower value",0.901
same,normalized growth,"S. cerevisiae deletion strains, locus YLR113W, strain HOG1, stronger effect = lower value",0.487 (active)
same,normalized growth,"S. cerevisiae deletion strains, locus YLR133W, strain CKI1, stronger effect = lower value",0.834
same,normalized growth,"S. cerevisiae deletion strains, locus YLR403W, strain SFP1, stronger effect = lower value",0.785
same,normalized growth,"S. cerevisiae deletion strains, locus YML070W, strain DAK1, stronger effect = lower value",0.744
same,normalized growth,"S. cerevisiae deletion strains, locus YMR001C, strain CDC5, stronger effect = lower value",0.934
same,normalized growth,"S. cerevisiae deletion strains, locus YMR205C, strain PFK2 (second series), stronger effect = lower value",0.848
same,normalized growth,"S. cerevisiae deletion strains, locus YMR277W, strain FCP1, stronger effect = lower value",0.922
same,normalized growth,"S. cerevisiae deletion strains, locus YNL006W, strain LST8, stronger effect = lower value",0.966
same,normalized growth,"S. cerevisiae deletion strains, locus YNL020C, strain ARK1, stronger effect = lower value",0.833
same,normalized growth,"S. cerevisiae deletion strains, locus YNL161W, strain CBK1, stronger effect = lower value",0.933
same,normalized growth,"S. cerevisiae deletion strains, locus YNL183C, strain NPR1, stronger effect = lower value",0.603
same,normalized growth,"S. cerevisiae deletion strains, locus YNL207W, strain RIO2, stronger effect = lower value",0.926
same,normalized growth,"S. cerevisiae deletion strains, locus YNL222W, strain SSU72, stronger effect = lower value",0.921
same,normalized growth,"S. cerevisiae deletion strains, locus YNL307C, strain MCK1 (second series), stronger effect = lower value",0.759
same,normalized growth,"S. cerevisiae deletion strains, locus YOL078W, strain AVO1, stronger effect = lower value",0.92
same,normalized growth,"S. cerevisiae deletion strains, locus YOL136C, strain PFK27, stronger effect = lower value",0.752
same,normalized growth,"S. cerevisiae deletion strains, locus YOR061W, strain CKA2, stronger effect = lower value",0.835
same,normalized growth,"S. cerevisiae deletion strains, locus YOR119C, strain RIO1, stronger effect = lower value",0.863
same,normalized growth,"S. cerevisiae deletion strains, locus YOR231W, strain MKK1, stronger effect = lower value",0.413 (active)
same,normalized growth,"S. cerevisiae deletion strains, locus YOR329C, strain SCD5, stronger effect = lower value",0.948
same,normalized growth,"S. cerevisiae deletion strains, locus YPL031C, strain PHO85, stronger effect = lower value",0.82
same,normalized growth,"S. cerevisiae deletion strains, locus YPL153C, strain RAD53, stronger effect = lower value",0.759
same,normalized growth,"S. cerevisiae deletion strains, locus YPL204W, strain HRR25, stronger effect = lower value",0.773
same,normalized growth,"S. cerevisiae deletion strains, locus YPL209C, strain IPL1, stronger effect = lower value",0.946
same,normalized growth,"S. cerevisiae deletion strains, locus YPL256C, strain CLN2, stronger effect = lower value",0.464 (active)
same,normalized growth,"S. cerevisiae deletion strains, locus YPR025C, strain CCL1, stronger effect = lower value",0.953
same,normalized growth,"S. cerevisiae deletion strains, locus YPR106W, strain ISR1, stronger effect = lower value",0.944
same,normalized growth,"S. cerevisiae deletion strains, locus YPR111W, strain DBF20, stronger effect = lower value",0.939
same,normalized growth,"S. cerevisiae deletion strains, strain NNK1, stronger effect = lower value",0.932
same,normalized growth,"S. cerevisiae deletion strains, strain TSCII, stronger effect = lower value",0.916
CCOC(=O)c1c[nH]c2c(F)cccc2c1=O,normalized growth,[3],1
same,normalized growth,"S. cerevisiae deletion strains, locus YCL061C, strain MRC1, stronger effect = lower value",0.985
same,normalized growth,[1],0.963
same,normalized growth,[4],0.963
same,normalized growth,[5],1.04
same,normalized growth,[6],0.982
same,normalized growth,[2],1.03
same,normalized growth,[7],1.02
same,normalized growth,[8],1.01
same,normalized growth,[9],0.988
same,normalized growth,[10],0.973
same,normalized growth,[11],0.993
same,normalized growth,[12],1.06
same,normalized growth,[13],1.01
same,normalized growth,[14],1.03
same,normalized growth,[15],1.04
same,normalized growth,[16],1.02
same,normalized growth,[17],0.997
same,normalized growth,[18],1.01
same,normalized growth,[19],0.973
same,normalized growth,[20],0.981
same,normalized growth,[21],0.996
same,normalized growth,[22],0.978
same,normalized growth,[23],1.02
same,normalized growth,[24],0.962
same,normalized growth,[25],0.985
same,normalized growth,"S. cerevisiae strains, strain wild type, stronger effect = lower value",0.989
CCOC(=O)c1cnc(SCC(=O)c2ccc(Cl)cc2Cl)[nH]1,normalized growth,"S. cerevisiae deletion strains, locus YAL013W, strain DEP1, stronger effect = lower value",1
same,normalized growth,[3],1
same,normalized growth,[1],1
same,normalized growth,[4],1.02
same,normalized growth,[5],1.03
same,normalized growth,[6],1.02
same,normalized growth,[2],0.936
same,normalized growth,[7],1.01
same,normalized growth,[8],1.03
same,normalized growth,[9],0.999
same,normalized growth,[10],1
same,normalized growth,[11],0.993
same,normalized growth,[12],0.934
same,normalized growth,[13],1.01
same,normalized growth,[14],1.06
same,normalized growth,[15],0.914
same,normalized growth,[16],1.01
same,normalized growth,[17],1.01
same,normalized growth,[18],0.938
same,normalized growth,[19],1
same,normalized growth,[20],1.04
same,normalized growth,[21],1.01
same,normalized growth,[22],0.988
same,normalized growth,[23],1.08
same,normalized growth,[24],1.01
same,normalized growth,[25],0.851
